# Source: the supplement of paper PMC8975748
# Structures can show the parent of a compound that is named as a salt.
# Tested on: Saccharomyces cerevisiae BY4741 SeMeCo community
# Assay: z-score of subpopulation abundance vs DMSO median, subpopulation auxotrophic for HLUM; higher = larger share of this subpopulation than in DMSO controls
# Settings: 10 µM; 24 h; SM minimal medium; subpopulation (auxotrophy): HLUM
# Protocol: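 Fluorescent four-plasmid SeMeCo (self-establishing metabolically cooperating S. cerevisiae BY4741 community; plasmids pH-mRuby2, pL-mWasabi, pU-eCFP, pM-TagRFP657) was grown 24 h in minimal SM medium with each Selleck FDA-approved drug at 10 µM in 384-well plates. Cells were fixed and imaged by high-content confocal microscopy. For each auxotrophic subpopulation (and the prototroph), a z-score gives the deviation from the DMSO vehicle-control population median.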
row,Compound,z-score of subpopulation abundance
1,CCOC(=O)C1=C(COCCN)NC(C)=C(C(=O)OC)C1c1ccccc1Cl (stereo not given) [Amlodipine],-1.8
2,C[C@]12CC[C@@H]3c4ccc(OS(=O)(=O)O)cc4CC[C@H]3[C@@H]1CCC2=O [Estropipate],-0.39
3,C[C@@H]1[C@H](O)[C@@H](C)/C=C/C=C/C=C/C=C/C=C/C=C/C=C/[C@H](O[C@@H]2O[C@H](C)[C@@H](O)[C@H](N)[C@@H]2O)C[C@@H]2O[C@](O)(C[C@@H](O)C[C@@H](O)[C@H](O)CC[C@@H](O)C[C@@H](O)CC(=O)O[C@H]1C)C[C@H](O)[C@H]2C(=O)O [Amphotericin B],163
4,CN[C@H](CC(C)C)C(=O)N[C@H]1C(=O)N[C@@H](CC(N)=O)C(=O)N[C@H]2C(=O)N[C@H]3C(=O)N[C@H](C(=O)N[C@H](C(=O)O)c4cc(O)cc(O)c4-c4cc3ccc4O)[C@H](O)c3ccc(c(Cl)c3)Oc3cc2cc(c3O[C@@H]2O[C@H](CO)[C@@H](O)[C@H](O)[C@H]2O[C@H]2C[C@](C)(N)[C@H](O)[C@H](C)O2)Oc2ccc(cc2Cl)[C@H]1O [Vancomycin],-0.03
5,Nc1nnc(-c2cccc(Cl)c2Cl)c(N)n1 [Lamotrigine],1.58
6,Nc1ccc(S(N)(=O)=O)cc1 [Sulfanilamide],-0.65
7,CN1C(C(=O)Nc2ccccn2)=C(O)c2sc(Cl)cc2S1(=O)=O [Lornoxicam],-0.1
8,O=C(O)c1cn(C2CC2)c2cc(N3CCNCC3)c(F)cc2c1=O [Ciprofloxacin hydrochloride hydrate],0.98
9,CCC(C)(C)C(=O)O[C@H]1C[C@@H](C)C=C2C=C[C@H](C)[C@H](CC[C@@H]3C[C@@H](O)CC(=O)O3)[C@H]21 [Simvastatin],2.55
10,COc1ccc(CC2c3cc(OC)c(OC)cc3CC[N+]2(C)CCC(=O)OCCCCCOC(=O)CC[N+]2(C)CCc3cc(OC)c(OC)cc3C2Cc2ccc(OC)c(OC)c2)cc1OC (stereo not given) [Atracurium Besylate],-0.07
11,"CCC(=O)Oc1ccc2c(c1)CCC1C2CCC2(C)C(OC(=O)CC)CCC12 (stereo not drawn) [Estradiol dipropionate(17-Beta-Estradiol-3,17-Dipropionate)]",-1.07
12,Cc1ncc([N+](=O)[O-])n1CC(O)CCl (stereo not given) [Ornidazole],0.77
13,O=C1c2c(O)ccc(O)c2C(=O)c2c(NCCNCCO)ccc(NCCNCCO)c21 [Mitoxantrone 2HCl],-2.13
14,c1ccc(C2CN3CCSC3=N2)cc1 (stereo not given) [Tetramisole HCl],0.92
15,O=C1C(=O)c2ccccc2C(O)=C1C1CCC(c2ccc(Cl)cc2)CC1 (stereo not given) [Atovaquone],0.68
16,CC(C)[C@H](N)C(=O)OCC(CO)OCn1cnc2c(=O)[nH]c(N)nc21 (stereo not given in full) [Valganciclovir HCl],-0.35
17,Clc1ccc(COC(Cn2ccnc2)c2ccc(Cl)cc2Cl)cc1 (stereo not given) [Econazole],17.3
18,O=c1ccn(C2CC(O)C(CO)O2)c(=O)[nH]1 (stereo not given) [2-deoxyuridine],0.04
19,CC1(C)S[C@@H]2[C@H](NC(=O)COc3ccccc3)C(=O)N2[C@H]1C(=O)O [Penicillin V potassium salt],-1.08
20,CC(C[N+](C)(C)C)OC(N)=O (stereo not given) [Bethanechol chloride],-0.3

row,Compound,z-score of subpopulation abundance
1,CC[C@@H]1/C=C(\C)C[C@H](C)C[C@H](OC)[C@H]2O[C@@](O)(C(=O)C(=O)N3CCCC[C@H]3C(=O)O[C@H](/C(C)=C/[C@@H]3CC[C@H](Cl)[C@H](OC)C3)[C@H](C)[C@@H](O)CC1=O)[C@H](C)C[C@@H]2OC [Pimecrolimus],2.63
2,C#C[C@]1(O)CC[C@H]2[C@@H]3CCC4=CCCC[C@@H]4[C@H]3C(=C)C[C@@]21CC [Desogestrel],-0.48
3,CN(C)C(=O)COC(=O)Cc1ccc(OC(=O)c2ccc(NC(=N)N)cc2)cc1 [Camostat Mesilate],-0.69
4,CN1CCC(=C2c3ccccc3C=Cc3ccccc32)CC1 [Cyproheptadine hydrochloride],-0.08
5,CCCCCCCCc1ccc(CCC(N)(CO)CO)cc1 [Fingolimod],-1.27
6,CC[C@H](C)C(=O)O[C@H]1C[C@@H](C)C=C2C=C[C@H](C)[C@H](CC[C@@H]3C[C@@H](O)CC(=O)O3)[C@H]21 [Lovastatin],0.35
7,CC(=O)[C@@]1(O)CC[C@H]2[C@@H]3C[C@H](C)C4=CC(=O)CC[C@]4(C)[C@H]3CC[C@@]21C [Medroxyprogesterone],0.34
8,NC(=O)c1cnccn1 [Pyrazinamide],-0.48
9,OCCOCCN1CCN(C2=Nc3ccccc3Sc3ccccc32)CC1 [Quetiapine Fumarate],0.41
10,N#C/C(=C1/SC[C@@H](c2ccc(Cl)cc2Cl)S1)n1ccnc1 [Luliconazole],11.1
11,Cc1nccn1CC1CCc2c(c3ccccc3n2C)C1=O (stereo not given) [Ondansetron Hydrochloride Dihydrate],-0.23
12,CC(C)NNC(=O)c1ccncc1 [Iproniazid],0.07
13,CCCN1C[C@H](C)[C@@H](O)[C@](C)(O)[C@@H](CC)OC(=O)[C@H](C)[C@@H](O[C@H]2C[C@@](C)(OC)[C@@H](O)[C@H](C)O2)[C@H](C)[C@@H](O[C@@H]2O[C@H](C)C[C@H](N(C)C)[C@H]2O)[C@](C)(O)C[C@H]1C [Gamithromycin],-0.18
14,NC[C@H]1O[C@H](O[C@H]2[C@H](O)[C@@H](O[C@H]3O[C@H](CO)[C@@H](O)[C@H](N)[C@H]3O)[C@H](N)C[C@@H]2N)[C@H](O)[C@@H](O)[C@@H]1O [Kanamycin sulfate],-0.1
15,CO[C@H]1O[C@@H]2O[C@@]3(C)CC[C@H]4[C@H](C)CC[C@@H]([C@H]1C)[C@@]24OO3 [Artemether],0.11
16,N[C@H]1CONC1=O [L-Cycloserine],5.78
17,COc1ccnc(C[S+]([O-])c2nc3cc(-n4cccc4)ccc3[nH]2)c1C (stereo not given) [Ilaprazole],0.68
18,CN1C2CCCC1CC(NC(=O)c1nn(C)c3ccccc13)C2 (stereo not given) [Granisetron],-0.81
19,O=C(O)c1cc(O)c2c(c1)[C@H]([C@H]1c3cc(C(=O)O)cc(O)c3C(=O)c3c(O[C@@H]4O[C@H](CO)[C@@H](O)[C@H](O)[C@H]4O)cccc31)c1cccc(O[C@@H]3O[C@H](CO)[C@@H](O)[C@H](O)[C@H]3O)c1C2=O [Sennoside A],-1.25
20,CN(C)CC(c1ccc(O)cc1)C1(O)CCCCC1 (stereo not given) [Desvenlafaxine],-0.91
